{"source": "PubChem BioAssay (Tox21)", "note": "The source made the active and inactive calls. The call rests on the fitted dose curve. Residues, ends and D or L forms follow the SMILES beside them. On the % scale 0 is the no-effect control and ±100 the full control effect."}
{"target": "Acetylcholinesterase (Homo sapiens) (UniProt P22303)", "sequence (P22303 whole entry, looked up)": "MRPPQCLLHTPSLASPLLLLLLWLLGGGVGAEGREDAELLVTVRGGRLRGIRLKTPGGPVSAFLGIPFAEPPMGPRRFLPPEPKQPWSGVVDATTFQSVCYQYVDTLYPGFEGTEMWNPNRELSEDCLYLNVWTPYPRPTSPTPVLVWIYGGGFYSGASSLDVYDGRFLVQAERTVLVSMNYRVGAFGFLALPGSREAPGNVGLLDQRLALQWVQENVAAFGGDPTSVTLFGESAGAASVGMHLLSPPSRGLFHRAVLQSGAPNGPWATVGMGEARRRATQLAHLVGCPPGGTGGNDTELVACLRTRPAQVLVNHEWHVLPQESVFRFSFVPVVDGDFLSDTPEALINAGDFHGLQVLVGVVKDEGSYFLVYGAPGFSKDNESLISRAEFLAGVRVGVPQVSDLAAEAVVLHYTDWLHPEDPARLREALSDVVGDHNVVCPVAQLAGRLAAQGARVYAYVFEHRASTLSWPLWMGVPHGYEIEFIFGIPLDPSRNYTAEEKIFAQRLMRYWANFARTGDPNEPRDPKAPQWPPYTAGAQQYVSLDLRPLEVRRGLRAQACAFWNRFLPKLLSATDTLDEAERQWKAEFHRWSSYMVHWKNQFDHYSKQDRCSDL", "assay": "Acetylcholinesterase (AChE) small molecule antagonists: enzyme-based qHTS assay with human liver microsomes (AID 1347399); further: nearly all actives have a fitted effect of over 60% in size", "conditions": "Potency: qHTS inhibition; outcome: qHTS inhibition; series mostly up to 115 µM; activity change, negative = inhibition: at the top concentration", "in_short": "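Recombinant human AChE (50 mU/mL in the enzyme mix) and human liver microsomes (0.25 mg/mL final) were preincubated with compound and NADPH (0.25 mg/mL final) for 30 min at 37 C. Acetylthiocholine/DTNB was then added; thiocholine was read colorimetrically after 10 min at room temperature.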"}
{"smiles": "O=C(c1ccccc1)c1ccc(O)cc1", "activity change, negative = inhibition": "2.57% (inactive)"}
{"smiles": "O=[N+]([O-])c1cccc(S(=O)(=O)O)c1", "activity change, negative = inhibition": "0% (inactive)"}
{"smiles": "CC(COC(=O)c1ccccc1)OC(=O)c1ccccc1", "note": "(stereo not given)", "activity change, negative = inhibition": "-0.516% (inactive)"}
{"smiles": "O=C(O)[C@H](O)[C@@H](O)[C@H](O[C@@H]1O[C@H](CO)[C@H](O)[C@H](O)[C@H]1O)[C@H](O)CO", "activity change, negative = inhibition": "-4.62% [at 53 µM] (inactive)"}
{"smiles": "COC(=O)CC(=O)OC", "Potency": "inactive"}
{"smiles": "CC(C)NC(=O)NC(C)C", "activity change, negative = inhibition": "-2.6% (inactive)"}
{"smiles": "O=C(O)CC(=O)C(=O)O", "activity change, negative = inhibition": "-0.471% (inactive)"}
{"smiles": "Cc1cc(NC(=O)C2=C(O)c3ccccc3S(=O)(=O)N2C)no1", "activity change, negative = inhibition": "0.539% [at 53 µM] (inactive)"}
{"smiles": "C[C@]12C(=O)OC(=O)[C@H]1[C@H]1C=C[C@@H]2C1", "activity change, negative = inhibition": "-2.57% (inactive)"}
{"smiles": "CC(=O)Nc1ccc(C)c(Cl)c1", "activity change, negative = inhibition": "0.382% (inactive)"}
{"smiles": "CCC(=O)OC(C)c1ccccc1", "note": "(stereo not given)", "activity change, negative = inhibition": "-0.997% (inactive)"}
{"smiles": "CCCCCCCCC/C=C/CC1CC(=O)OC1=O", "note": "(stereo not given)", "Potency": "inactive"}
{"smiles": "CCCCCCCCCCCC(=O)OCC(C)OC(=O)CCCCC(=O)O", "note": "(stereo not given)", "activity change, negative = inhibition": "-0.728% [at 53 µM] (inactive)"}
{"smiles": "Nc1nc2ccccc2[nH]1", "Potency": "inactive"}
{"smiles": "CCOc1cc(NC(C)=O)ccc1C(=O)OC", "activity change, negative = inhibition": "-1.71% [at 53 µM] (inactive)"}
{"smiles": "C=CC(C)(C)CC(=O)OC", "activity change, negative = inhibition": "-0.838% (inactive)"}
{"smiles": "N[C@H](Cc1c[nH]c2ccccc12)C(=O)O", "Potency": "inactive"}
{"smiles": "CC(C)(C)C(=O)CC(=O)C(C)(C)C", "activity change, negative = inhibition": "0.494% (inactive)"}
{"smiles": "N/C(=N\\N=C\\c1ccc(Cl)cc1)N/N=C/c1ccc(Cl)cc1", "activity change, negative = inhibition": "1.18% [at 53 µM] (inactive)"}
{"smiles": "CC(=O)N(CC(O)CN(C(C)=O)c1c(I)c(C(=O)NCC(O)CO)c(I)c(C(=O)NCC(O)CO)c1I)c1c(I)c(C(=O)NCC(O)CO)c(I)c(C(=O)NCC(O)CO)c1I", "note": "(stereo not given)", "activity change, negative = inhibition": "-0.168% [at 53 µM] (inactive)"}
{"smiles": "C=C(C)[C@H]1CC=C(C)C(=O)C1", "Potency": "inactive"}
{"smiles": "OC[C@H]1O[C@@H]2O[C@H]3[C@H](O)[C@@H](O)[C@@H](O[C@H]4[C@H](O)[C@@H](O)[C@@H](O[C@H]5[C@H](O)[C@@H](O)[C@@H](O[C@H]6[C@H](O)[C@@H](O)[C@@H](O[C@H]7[C@H](O)[C@@H](O)[C@@H](O[C@H]1[C@H](O)[C@H]2O)O[C@@H]7CO)O[C@@H]6CO)O[C@@H]5CO)O[C@@H]4CO)O[C@@H]3CO", "Potency": "inactive"}
{"smiles": "CN1CCC(=C2c3ccccc3C=Cc3ccccc32)CC1", "activity change, negative = inhibition": "-1.04% [at 53 µM] (inactive)"}
{"smiles": "CC(=O)O[C@@]12CO[C@@H]1C[C@H](O)[C@@]1(C)C(=O)[C@H](O)C3=C(C)[C@@H](OC(=O)[C@H](O)[C@@H](NC(=O)OC(C)(C)C)c4ccccc4)C[C@@](O)([C@@H](OC(=O)c4ccccc4)[C@H]21)C3(C)C", "activity change, negative = inhibition": "2.02% [at 53 µM] (inactive)"}
{"smiles": "O=C(O)c1ccccc1[N+](=O)[O-]", "activity change, negative = inhibition": "-0.844% (inactive)"}
{"smiles": "C=CC(=O)Nc1cc2c(Nc3ccc(F)c(Cl)c3)ncnc2cc1OCCCN1CCOCC1", "activity change, negative = inhibition": "-1.01% [at 53 µM] (inactive)"}
{"smiles": "OC[C@H]1O[C@@H](n2cnc3c(=S)nc[nH]c32)[C@H](O)[C@@H]1O", "activity change, negative = inhibition": "-19.7% [at 53 µM] (inactive)"}
{"smiles": "Cc1c(Nc2ncccc2C(=O)O)cccc1C(F)(F)F", "activity change, negative = inhibition": "1.45% [at 53 µM] (inactive)"}
{"smiles": "CCc1nccnc1CC", "activity change, negative = inhibition": "0.443% [at 23.6 µM] (inactive)"}
{"smiles": "CC1COc2ccccc2N1C(=O)C(Cl)Cl", "note": "(stereo not given)", "Potency": "inactive"}
{"smiles": "C[C@@H](CN1CC(=O)NC(=O)C1)N1CC(=O)NC(=O)C1", "activity change, negative = inhibition": "-0.614% [at 53 µM] (inactive)"}
{"smiles": "CC(C)(C)C1CCCCC1O", "note": "(stereo not given)", "activity change, negative = inhibition": "0.153% (inactive)"}
{"smiles": "CCOc1ccccc1OCC1CNCCO1", "note": "(stereo not given)", "outcome": "inactive"}
{"smiles": "C=CCOC(=O)CCCCCC", "activity change, negative = inhibition": "0.535% (inactive)"}
{"smiles": "CCCCCCCCCC=O", "activity change, negative = inhibition": "0.043% (inactive)"}
{"smiles": "C[N+]1(C)[C@@H]2CC(OC(=O)[C@H](CO)c3ccccc3)C[C@H]1[C@@H]1O[C@@H]12", "note": "(stereo not given in full)", "activity change, negative = inhibition": "-0.835% [at 53 µM] (inactive)"}
{"smiles": "O=C(NS(=O)(=O)/C=C/c1ccccc1)c1ccc(F)cc1Cl", "activity change, negative = inhibition": "-0.0891% (inactive)"}
{"smiles": "CCC(C)n1ncn(-c2ccc(N3CCN(c4ccc(OC[C@H]5CO[C@](Cn6cncn6)(c6ccc(Cl)cc6Cl)O5)cc4)CC3)cc2)c1=O", "note": "(stereo not given in full)", "activity change, negative = inhibition": "0.017% [at 53 µM] (inactive)"}
{"smiles": "COC(=O)[C@H](Cc1ccccc1)NC(=O)[C@@H](N)CC(=O)O", "note": "(H-Asp-Phe-OMe)", "Potency": "inactive"}
{"smiles": "CCCCN1C[C@H](O)[C@@H](O)[C@H](O)[C@H]1CO", "activity change, negative = inhibition": "1.68% [at 53 µM] (inactive)"}
